High-throughput results deposited in PubChem by National Center for Advancing Translational Sciences (NCATS).
HTT cytoprotect: cytoprotection in Huntington HTT-Q103 PC12 cell model; AID 1471; 0.14% of 230,000 active; Potency, µM (highest dose often 56.4 µM), for inactives: cytoprotection (ATP increase), actives largely listed as activators; PC12 HTT-Q103 induced, cytoprotection, ATP luminescence, 40 h; active = well fitted curve in the direction sought with a large enough effect; inconclusive = small, poorly fitted or top-dose-only effect, or another doubt; inactive = no such curve, though single readings can be large; an effect the other way counts as inactive or inconclusive; also: % of control where 0% means no effect; nearly all actives have a fitted effect of over 45% in size
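ATP quantification (ATPlite) reports survival of PC12 cells in which tebufenozide, 100 nM final, switches on Htt exon 1 with 103 glutamines linked to GFP; compounds are titrated.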
HPGD block: blocks human HPGD enzyme activity; purified HPGD, NADH fluorescence kinetic, PGE2 substrate; Potency, µM, inactives show at the highest dose activity change, negative = inhibition, usual class: inhibitors; 4.3% of 150,000 active; AID 894; also: % is scaled to controls: 0 for no effect and ±100 for the full control effect
Target sequence (P15428 whole entry, looked up): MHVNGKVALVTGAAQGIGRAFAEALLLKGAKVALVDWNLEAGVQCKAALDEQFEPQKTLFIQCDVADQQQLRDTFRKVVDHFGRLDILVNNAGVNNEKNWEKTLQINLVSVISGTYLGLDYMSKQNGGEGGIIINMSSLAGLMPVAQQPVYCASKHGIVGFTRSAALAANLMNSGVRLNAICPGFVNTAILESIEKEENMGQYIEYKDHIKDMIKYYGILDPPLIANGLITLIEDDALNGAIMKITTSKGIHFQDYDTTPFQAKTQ
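20 nM HPGD preincubated 15 min at room temperature with compound in 50 mM Tris-HCl pH 8, 0.01% Tween 20. Started with 1 mM NAD+ and 30 uM prostaglandin E2; NADH fluorescence (360/450 nm) read 5 times over 30-s intervals, last minus first.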
LMNA splice mod: modulators of lamin A splicing; Potency, µM (top dose mostly 46.1 µM), without a hit: at the top dose ratio change, negative = inhibition, usual class: inhibitors; HeLa LMNA splicing GFP/RFP minigene ratio, 48 h; 0.01% of 200,000 active; AID 1487; active = well fitted inhibition curve with a large enough effect in the signal ratio, with a control signal flat, not every such curve was filed as active; inconclusive = small, poorly fitted or top-dose-only effect, or effect the other way, or a change in a side signal; the % refers to the signal ratio; also: % is scaled to controls: 0 for no effect and ±100 for the full control effect
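Read-out is the ratio of GFP to DsRed2 object intensity, acquired by 488 nm laser-scanning cytometry on HeLa lamin A-EGFP minigene reporter cells. Compound incubation 48 hrs at 37 °C in Opti-MEM with 2% FBS; DMSO 0.5% final.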
HttQ103 aggreg: inhibitors of mutant huntingtin aggregate formation in PC12 cells; Potency, µM (series often up to 46.1 µM), without a hit: at the top dose activity change, negative = inhibition, hits mostly inhibitors; 1.1% of 220,000 active; PC12 HttQ103-GFP aggregates, Acumen cytometry, 40 h; active = well fitted curve in the direction sought with a large enough effect; inconclusive = small, poorly fitted or top-dose-only effect, or another doubt; inactive = no such curve, though single readings can be large; an effect the other way counts as inactive or inconclusive; also: % is scaled to controls: 0 for no effect and ±100 for the full control effect; nearly all actives have a fitted effect of over 60% in size
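PC12 cells stably carrying ecdysone-inducible HTT exon 1 Q103–GFP were induced with tebufenozide (100 nM final) and treated with library compounds in titration. GFP aggregates in lysates were counted by laser scanning cytometry.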
JMJD2E inh: JMJD2E (human) inhibition | JMJD2E catalytic domain, FDH-coupled NADH fluorescence (FDH is formaldehyde dehydrogenase) | Potency, µM (highest dose often 57.1 µM), for inactives: top-dose activity change, negative = inhibition, most hits filed as inhibitors | 1.6% of 230,000 active;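 also: 0% = wells with enzyme and -100% = buffer wells without enzyme; nearly all actives have a fitted effect of over 50% in size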
ALDH1A1 inh: inhibitors of human aldehyde dehydrogenase 1A1. AID 1030. Potency, µM (doses to about 75.3 µM), without a hit: at the top dose activity, negative = inhibition, usual class: inhibitors. P00352. Purified ALDH1A1, NADH fluorescence, propionaldehyde substrate. 7.3% of 220,000 active;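 also: plate controls were no enzyme wells and a reference inhibitor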
Target sequence (P00352 whole entry, looked up): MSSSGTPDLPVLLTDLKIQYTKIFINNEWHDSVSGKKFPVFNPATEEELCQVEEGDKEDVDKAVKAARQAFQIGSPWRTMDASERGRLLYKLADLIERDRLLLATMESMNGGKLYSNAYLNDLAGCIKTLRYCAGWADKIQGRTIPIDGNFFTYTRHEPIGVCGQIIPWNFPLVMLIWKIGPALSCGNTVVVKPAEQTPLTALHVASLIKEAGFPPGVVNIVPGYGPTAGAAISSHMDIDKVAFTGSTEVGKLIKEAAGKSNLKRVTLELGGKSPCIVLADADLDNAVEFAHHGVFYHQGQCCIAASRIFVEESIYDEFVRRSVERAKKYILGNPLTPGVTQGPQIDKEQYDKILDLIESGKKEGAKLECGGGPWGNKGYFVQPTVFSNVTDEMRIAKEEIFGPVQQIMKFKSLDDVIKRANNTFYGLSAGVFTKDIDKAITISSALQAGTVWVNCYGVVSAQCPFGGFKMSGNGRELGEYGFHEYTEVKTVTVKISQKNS
Numbers without * were called inactive; ? = inconclusive; · = no result shown; [ ] = dose if it differs, or a comment. Most compounds without a hit are left out; they make up all but 9.2% or so of the library. Unless noted, calls follow the shape of the dose curve; as a rule, active = well fitted inhibition curve with a large enough effect (not every such curve was filed as active); inconclusive = small, poorly fitted or top-dose-only effect, or another doubt; inactive = no such curve, though single readings can be large or run the other way. Potency is read from the fitted curve at half-maximal effect.

SMILES	HTT cytoprotect	HPGD block	LMNA splice mod	HttQ103 aggreg	JMJD2E inh	ALDH1A1 inh
O=C(COC(=O)c1oc2ccccc2c1CSc1ccc(Cl)cc1)NC1CCCC1	-3%[10 µM]	-12%	-8%	-10%	1%	-4%
Cc1ccc(Cn2nnc3c(=O)n(CC(=O)NCc4ccco4)cnc32)cc1	6%[10 µM]	?	-27%	17%	1%	-2%
Cc1ccc(NCc2nnc(SCC(=O)Nc3cccc(O)c3)n2CC2CCCO2)c(C)c1 (stereo not given)	-14%	-8%	7%	14%	-1%	4µM*
CN(C)S(=O)(=O)c1ccc(/C(O)=C2/C(=O)C(=O)N(CCN3CCCCC3)C2c2cccnc2)cc1 (stereo not given)	·	-9%	·	·	·	22µM*
Cc1cc(C(=O)CN2C(=O)C(=O)N(CC(C)C)C2=O)c(C)n1-c1ccccc1F	-35%	·	·	-21%	1%	?
COc1ccc2[nH]c(C)cc(=O)c2c1	2%[10 µM]	?	-2%	-9%	-6%	?
Cc1nc2cnc(Oc3cccc(Cl)c3)nc2n(CCc2ccccc2)c1=O	-52%	-12%	·	·	·	6.3µM*
Cc1cc(C)n(-c2ccc(C(=O)OCC(=O)c3ccc(Br)s3)cc2)n1	-11%	-12%	3%	-10%	-2%	22µM*
Cc1ccc2[nH]c(=O)c(-c3nc4cc(C)ccn4c3NCc3ccco3)cc2c1	-26%	-16%	?	-5%	3.2µM*	5%
O=C(Nc1cccc(Br)c1)N1CCC(CN2CCCCCC2)CC1	·	·	-11%[46 µM]	·	·	·
Cc1ccc(NS(=O)(=O)c2ccc(CCC(=O)NCc3cccnc3)cc2)cc1	-20%	·	10%[46 µM]	12%	-5%	8.9µM*
O=C(NNC(=O)C1[C@H]2CCCC[C@@H]12)NC1CCCCC1 (stereo not given in full)	0%[10 µM]	-13%	-8%	-8%	-14%	-9%
COc1ccccc1/C=C/C(=O)NC(=S)Nc1ccc(S(=O)(=O)N(C)c2ccccc2)cc1	-16%	-22%	0%	14%	2%	28µM*
Cc1cc(C(=O)N2CCN(c3ccccc3)CC2)c2c(C)nn(-c3cccc(F)c3)c2n1	·	·	-11%[46 µM]	·	·	·
CCOC(=O)N1CCC(NC(=O)c2ccc3c(Cl)c4c(nc3c2)CCCC4)CC1	·	-13%	?	5%	-4%	?
Oc1c(C(Nc2ccccn2)c2cccnc2)cc(Cl)c2cccnc12 (stereo not given)	-59%[10 µM]	-4%	?	7.1µM*	?	?
Cc1ccc(S(=O)(=O)N2c3ccccc3NC(=O)CC2C)cc1 (stereo not given)	8%[10 µM]	1%	-1%	-14%	5%	6%
CN(C)S(=O)(=O)c1cccc(NC(=O)CSc2nncn2-c2ccccc2)c1	15%	·	-30%[46 µM]	-32%	-2%	?
COc1ccc(-c2cnc(-c3cccnc3)o2)cc1	-112%	?	·	·	?	?
c1cc(-c2cccs2)nc(-c2cccs2)c1	·	?	2%	-14%	?	?
CC(=O)n1nc(-c2ccco2)nc1SCc1ccccc1	-2%[10 µM]	13µM*	-4%	1%	0%	-15%
COc1ccc(C(=O)n2nc(C)c(Br)c2C)cc1	1%	-8%	4%	1%	0%	10µM*
O=C(Cc1ccccc1)Nc1c(C(=O)N2CCN(c3ccc(F)cc3)CC2)oc2ccccc12	·	·	-11%[46 µM]	·	·	·
CCOc1ccc(NC(=S)NNc2ccnc3cc(Cl)ccc23)cc1	-9%	·	?	-8%	-8%	3.2µM*
COc1ccccc1OC(C)C(=O)NNC(=S)NC1CCCC1 (stereo not given)	6%	·	·	12%	-15%	-18%
SMILES	HTT cytoprotect	HPGD block	LMNA splice mod	HttQ103 aggreg	JMJD2E inh	ALDH1A1 inh
Cc1ccc(S(=O)(=O)N[C@H](CN)C(=O)O)cc1	4%[10 µM]	-1%	·	·	·	6%[13.5 µM]
C#CCSC1=C(C#N)C(c2cccs2)C(C(=O)OCC)=C(C)N1 (stereo not given)	-21%	-23%	-6%	-3%	?	25µM*
COc1ccc(CNC(=O)/C=C/C(=O)O)cc1OC	·	-10%	6%	0%	5%	?
O=C1CNC(=S)N1CCc1ccccc1Cl	25%[10 µM]	·	·	29%[9.22 µM]	10%	·
Cc1cc(Nc2ccc(Cl)cc2)nc(NCc2ccccc2)n1	·	-28%	?	?	?	-2%
CCC(=O)O[C@@]1(C(=O)CCl)C(C)CC2C3CCC4=CC(=O)C=C[C@@]4(C)[C@]3(F)C(O)C[C@]21C (stereo not given in full)	-54%	-5%	-16%	-3%	2%	3%
COc1ccc(Oc2ncc3ncc(=O)n(C[C@H]4CCCO4)c3n2)cc1	11%	-16%	·	·	·	14µM*
O=S(=O)(c1ccccc1)N1CCC[C@@]2(CCN(Cc3nccs3)C2)C1	9%	-2%	·	·	·	-12%
Cc1nc(NC(=O)c2ccc([N+](=O)[O-])cc2Cl)sc1C(=O)N(C)C	·	14µM*	15%	13%	?	13µM*
c1ccc(CNc2ncnc3c2cnn3Cc2ccccc2)cc1	-33%[10 µM]	?	?	22µM*	-9%	?
CS(=O)(=O)N1CCC2(CC1)CN(c1ccc(-c3ccccc3)cc1)C2	-8%	-4%	·	·	·	12%
CCCCn1c(SCC(=O)NCc2ccco2)nc2c(sc3ccccc32)c1=O	-5%	?	10%	9%[1.84 µM]	7.1µM*	?
O=C1OC(c2ccccc2)=C/C1=C/N1CCCCC1	-11%[10 µM]	?	29%	?	-23%	10µM*
Cc1cc(C)cc(N2CCn3c2nc2c3c(=O)n(CCc3ccccc3)c(=O)n2C)c1	·	·	1.8µM*	·	·	·
CCCc1c(OCCCCc2nn[nH]n2)ccc(C(C)=O)c1O	-8%	-12%	?	-1%	-15%	5%
COc1ccc(Oc2nnnn2-c2ccccc2)cc1	3%[10 µM]	-7%	-6%	-1%	5%	7.9µM*
COc1ccccc1N1CCN(C(c2cccs2)C(C)NC(=O)c2ccncc2)CC1 (stereo not given)	-3%[10 µM]	·	·	-1%[9.22 µM]	3%	·
NNc1nnc(-c2ccccc2)c(-c2ccccc2)n1	-3%	-7%	?	8%[9.22 µM]	?	13µM*
CC(=O)n1cc([C@@H]2C=C(C(=O)Nc3ccccc3)O[C@H](OCCCCO)C2)c2ccccc21	13%[10 µM]	·	·	17%[9.22 µM]	-10%	13µM*
CCNc1nc(NCC)nc(N/N=C/c2ccc(O)c(O)c2)n1	-27%	·	-17%[46 µM]	13%	18µM*	0%
